{"source": "paper PMC8384837", "about": "“Expanding the binding specificity for RNA recognition by a PUF domain”", "assay_in_all_cases": "yeast three-hybrid, YBZ-1, SC-Leu-His + 0.5 mM 3-AT, 4 days", "conditions_in_all_cases": "tags: N-Gal4 AD-HA kept; label: inside an RPR1-promoter hybrid RNA with tandem MS2 sites; ssRNA", "key": {"PUM1 PUF domain R3-VYG": {"target": "PUM1 PUF domain R3-VYG (Homo sapiens, UniProt Q14671 828-1176, C935V;R936Y;Q939G)", "method_in_brief": "(§1)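 Each repeat of the Pumilio-1 PUF domain was randomized at its three base-contacting residues, and these libraries were co-expressed from a centromeric plasmid with matching RNA elements in strain YBZ-1. After four days on SC-Leu (input) or SC-Leu-His + 0.5 mM 3-AT (selection), the repeat regions were PCR-amplified and Illumina-sequenced. The interaction score compares variant frequency between input and selection as a log change, computed in log2 with a pseudocount of 1 for absent variants.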"}, "PUM1 PUF domain R3-MRR": {"target": "PUM1 PUF domain R3-MRR (Homo sapiens, UniProt Q14671 828-1176, C935M;Q939R)", "method_in_brief": "as §1"}, "PUM1 PUF domain R6-TWR": {"target": "T1, PUM1 PUF domain R6-TWR (Homo sapiens, UniProt Q14671 828-1176, N1043T;Y1044W;Q1047R)", "T1 sequence": "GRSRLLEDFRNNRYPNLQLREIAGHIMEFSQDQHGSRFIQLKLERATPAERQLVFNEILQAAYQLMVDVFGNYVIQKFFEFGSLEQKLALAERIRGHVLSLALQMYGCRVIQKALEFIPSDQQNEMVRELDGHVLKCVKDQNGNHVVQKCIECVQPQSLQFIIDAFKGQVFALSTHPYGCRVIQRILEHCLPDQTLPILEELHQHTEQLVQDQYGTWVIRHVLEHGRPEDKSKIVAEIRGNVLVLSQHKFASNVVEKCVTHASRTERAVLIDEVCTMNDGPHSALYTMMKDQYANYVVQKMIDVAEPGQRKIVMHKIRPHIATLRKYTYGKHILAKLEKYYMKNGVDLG", "method_in_brief": "as §1"}, "PUM1 PUF domain R7-RFW": {"target": "PUM1 PUF domain R7-RFW (Homo sapiens, UniProt Q14671 828-1176, S1079R;N1080F;E1083W)", "method_in_brief": "as §1"}, "PUM1 PUF domain R7-RGR": {"target": "PUM1 PUF domain R7-RGR (Homo sapiens, UniProt Q14671 828-1176, S1079R;N1080G;E1083R)", "method_in_brief": "as §1"}, "PUM1 PUF domain R2-LWG": {"target": "PUM1 PUF domain R2-LWG (Homo sapiens, UniProt Q14671 828-1176, N899L;Y900W;Q903G)", "method_in_brief": "as §1"}, "PUM1 PUF domain R4-WGK": {"target": "PUM1 PUF domain R4-WGK (Homo sapiens, UniProt Q14671 828-1176, N971W;H972G;Q975K)", "method_in_brief": "as §1"}, "PUM1 PUF domain R5-QLV": {"target": "PUM1 PUF domain R5-QLV (Homo sapiens, UniProt Q14671 828-1176, C1007Q;R1008L;Q1011V)", "method_in_brief": "as §1"}, "PUM1 PUF domain R5-RRQ": {"target": "PUM1 PUF domain R5-RRQ (Homo sapiens, UniProt Q14671 828-1176, C1007R)", "method_in_brief": "as §1"}, "PUM1 PUF domain R5-RFF": {"target": "PUM1 PUF domain R5-RFF (Homo sapiens, UniProt Q14671 828-1176, C1007R;R1008F;Q1011F)", "method_in_brief": "as §1"}}, "data": [{"sequence": "GGCUAGAACUAGUGGAUCCCCCGGCGCCCGGCGGCUCGAGCCCGGGUAAGUGUAAUUAGUCUGCAUGCCGCCGGGCGCCAUGCCUGCAGGUCGACUCUAGAAAACAUG", "values": [{"measurement": "binding signal", "setting": "PUM1 PUF domain R3-VYG", "value": "2.46 log2 enrichment (interaction score)"}, {"measurement": "binding signal", "setting": "PUM1 PUF domain R3-MRR", "value": "3.08 log2 enrichment (interaction score)"}]}, {"sequence": "GGCUAGAACUAGUGGAUCCCCCGGCGCCCGGCGGCUCGAGCCCGGGUAAGUGCAAAUAGUCUGCAUGCCGCCGGGCGCCAUGCCUGCAGGUCGACUCUAGAAAACAUG", "values": [{"measurement": "binding signal", "setting": "PUM1 PUF domain R6-TWR", "value": "5.67 log2 enrichment (interaction score)"}]}, {"sequence": "GGCUAGAACUAGUGGAUCCCCCGGCGCCCGGCGGCUCGAGCCCGGGUAAGUCUAAAUAGUCUGCAUGCCGCCGGGCGCCAUGCCUGCAGGUCGACUCUAGAAAACAUG", "values": [{"measurement": "binding signal", "setting": "PUM1 PUF domain R7-RFW", "value": "5.36 log2 enrichment (interaction score)"}, {"measurement": "binding signal", "setting": "PUM1 PUF domain R7-RGR", "value": "5.01 log2 enrichment (interaction score)"}]}, {"sequence": "GGCUAGAACUAGUGGAUCCCCCGGCGCCCGGCGGCUCGAGCCCGGGUAAGUUUAAAUAGUCUGCAUGCCGCCGGGCGCCAUGCCUGCAGGUCGACUCUAGAAAACAUG", "values": [{"measurement": "binding signal", "setting": "PUM1 PUF domain R7-RGR", "value": "6.1 log2 enrichment (interaction score)"}]}, {"sequence": "GGCUAGAACUAGUGGAUCCCCCGGCGCCCGGCGGCUCGAGCCCGGGUAAGUGUAAAAAGUCUGCAUGCCGCCGGGCGCCAUGCCUGCAGGUCGACUCUAGAAAACAUG", "values": [{"measurement": "binding signal", "setting": "PUM1 PUF domain R2-LWG", "value": "8 log2 enrichment (interaction score)"}]}, {"sequence": "GGCUAGAACUAGUGGAUCCCCCGGCGCCCGGCGGCUCGAGCCCGGGUAAGUGUACAUAGUCUGCAUGCCGCCGGGCGCCAUGCCUGCAGGUCGACUCUAGAAAACAUG", "values": [{"measurement": "binding signal", "setting": "PUM1 PUF domain R4-WGK", "value": "3.57 log2 enrichment (interaction score)"}]}, {"sequence": "GGCUAGAACUAGUGGAUCCCCCGGCGCCCGGCGGCUCGAGCCCGGGUAAGUAUAAAUAGUCUGCAUGCCGCCGGGCGCCAUGCCUGCAGGUCGACUCUAGAAAACAUG", "values": [{"measurement": "binding signal", "setting": "PUM1 PUF domain R7-RFW", "value": "2.69 log2 enrichment (interaction score)"}]}, {"sequence": "GGCUAGAACUAGUGGAUCCCCCGGCGCCCGGCGGCUCGAGCCCGGGUAAGUGUGAAUAGUCUGCAUGCCGCCGGGCGCCAUGCCUGCAGGUCGACUCUAGAAAACAUG", "values": [{"measurement": "binding signal", "setting": "PUM1 PUF domain R5-QLV", "value": "2.52 log2 enrichment (interaction score)"}, {"measurement": "binding signal", "setting": "PUM1 PUF domain R5-RRQ", "value": "1.79 log2 enrichment (interaction score)"}]}, {"sequence": "GGCUAGAACUAGUGGAUCCCCCGGCGCCCGGCGGCUCGAGCCCGGGUAAGUGUAAAGAGUCUGCAUGCCGCCGGGCGCCAUGCCUGCAGGUCGACUCUAGAAAACAUG", "values": [{"measurement": "binding signal", "setting": "PUM1 PUF domain R2-LWG", "value": "3.16 log2 enrichment (interaction score)"}]}, {"sequence": "GGCUAGAACUAGUGGAUCCCCCGGCGCCCGGCGGCUCGAGCCCGGGUAAGUGUAAAUAGUCUGCAUGCCGCCGGGCGCCAUGCCUGCAGGUCGACUCUAGAAAACAUG", "values": [{"measurement": "binding signal", "setting": "PUM1 PUF domain R5-RFF", "value": "1.95 log2 enrichment (interaction score)"}, {"measurement": "binding signal", "setting": "PUM1 PUF domain R4-WGK", "value": "1.16 log2 enrichment (interaction score)"}, {"measurement": "binding signal", "setting": "PUM1 PUF domain R2-LWG", "value": "1.91 log2 enrichment (interaction score)"}, {"measurement": "binding signal", "setting": "PUM1 PUF domain R3-VYG", "value": "3.51 log2 enrichment (interaction score)"}, {"measurement": "binding signal", "setting": "PUM1 PUF domain R5-RRQ", "value": "3.35 log2 enrichment (interaction score)"}, {"measurement": "binding signal", "setting": "PUM1 PUF domain R6-TWR", "value": "7.84 log2 enrichment (interaction score)"}, {"measurement": "binding signal", "setting": "PUM1 PUF domain R3-MRR", "value": "0.71 log2 enrichment (interaction score)"}]}, {"sequence": "GGCUAGAACUAGUGGAUCCCCCGGCGCCCGGCGGCUCGAGCCCGGGUAAGUGUCAAUAGUCUGCAUGCCGCCGGGCGCCAUGCCUGCAGGUCGACUCUAGAAAACAUG", "values": [{"measurement": "binding signal", "setting": "PUM1 PUF domain R5-RFF", "value": "2.99 log2 enrichment (interaction score)"}, {"measurement": "binding signal", "setting": "PUM1 PUF domain R5-RRQ", "value": "4.75 log2 enrichment (interaction score)"}]}, {"sequence": "GGCUAGAACUAGUGGAUCCCCCGGCGCCCGGCGGCUCGAGCCCGGGUAAGUGUAACUAGUCUGCAUGCCGCCGGGCGCCAUGCCUGCAGGUCGACUCUAGAAAACAUG", "values": [{"measurement": "binding signal", "setting": "PUM1 PUF domain R3-MRR", "value": "0.49 log2 enrichment (interaction score)"}]}, {"sequence": "GGCUAGAACUAGUGGAUCCCCCGGCGCCCGGCGGCUCGAGCCCGGGUAAGUGUAAGUAGUCUGCAUGCCGCCGGGCGCCAUGCCUGCAGGUCGACUCUAGAAAACAUG", "values": [{"measurement": "binding signal", "setting": "PUM1 PUF domain R3-VYG", "value": "1.12 log2 enrichment (interaction score)"}, {"measurement": "binding signal", "setting": "PUM1 PUF domain R3-MRR", "value": "4.82 log2 enrichment (interaction score)"}]}, {"sequence": "GGCUAGAACUAGUGGAUCCCCCGGCGCCCGGCGGCUCGAGCCCGGGUAAGUGUAUAUAGUCUGCAUGCCGCCGGGCGCCAUGCCUGCAGGUCGACUCUAGAAAACAUG", "values": [{"measurement": "binding signal", "setting": "PUM1 PUF domain R4-WGK", "value": "3.03 log2 enrichment (interaction score)"}]}]}
